Assays:
Test in all cases: PBM; 200 nM protein, PBS
Settings in all cases: dsDNA, one strand shown
[1] = molecular target: VAX1 (Homo sapiens, UniProt Q5SQQ9 86-172)
[2] = molecular target: VAX1 (Homo sapiens, UniProt Q5SQQ9 86-172, T142I)
[3] = molecular target: VAX1 (Homo sapiens, UniProt Q5SQQ9 86-172, K157R)
VAX1 (Homo sapiens, UniProt Q5SQQ9 86-172, K157R), sequence (Q5SQQ9 86-172 K157R): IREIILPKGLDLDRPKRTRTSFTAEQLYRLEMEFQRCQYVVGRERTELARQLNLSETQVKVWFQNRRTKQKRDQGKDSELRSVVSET

VAX1 (Homo sapiens, UniProt Q5SQQ9 86-172), sequence (Q5SQQ9 86-172): as the sequence (Q5SQQ9 86-172 K157R) above, with R72K counted along it
VAX1 (Homo sapiens, UniProt Q5SQQ9 86-172, T142I), sequence (Q5SQQ9 86-172 T142I): as the sequence (Q5SQQ9 86-172 K157R) above, with T57I, R72K counted along it

Sequence	binding signal [1]	binding signal [2]	binding signal [3]
ATATTACC	11.5 upbm affinity estimate (log intensity, higher = more binding, comparable within an allelic series)	11.2 upbm affinity estimate (log intensity, higher = more binding, comparable within an allelic series)	11.4 upbm affinity estimate (log intensity, higher = more binding, comparable within an allelic series)
CGACCCAG	7.38 upbm affinity estimate (log intensity, higher = more binding, comparable within an allelic series)	7.45 upbm affinity estimate (log intensity, higher = more binding, comparable within an allelic series)	7.3 upbm affinity estimate (log intensity, higher = more binding, comparable within an allelic series)
CGGCAAGA	7.12 upbm affinity estimate (log intensity, higher = more binding, comparable within an allelic series)	7.22 upbm affinity estimate (log intensity, higher = more binding, comparable within an allelic series)	7.11 upbm affinity estimate (log intensity, higher = more binding, comparable within an allelic series)
ATCGTTCA	9.46 upbm affinity estimate (log intensity, higher = more binding, comparable within an allelic series)	9.08 upbm affinity estimate (log intensity, higher = more binding, comparable within an allelic series)	9.31 upbm affinity estimate (log intensity, higher = more binding, comparable within an allelic series)
GGTATACC	7.63 upbm affinity estimate (log intensity, higher = more binding, comparable within an allelic series)	7.37 upbm affinity estimate (log intensity, higher = more binding, comparable within an allelic series)	7.24 upbm affinity estimate (log intensity, higher = more binding, comparable within an allelic series)
CCTTCGCC	7.18 upbm affinity estimate (log intensity, higher = more binding, comparable within an allelic series)	7.38 upbm affinity estimate (log intensity, higher = more binding, comparable within an allelic series)	7.16 upbm affinity estimate (log intensity, higher = more binding, comparable within an allelic series)
TTATGGAA	9.61 upbm affinity estimate (log intensity, higher = more binding, comparable within an allelic series)	9.32 upbm affinity estimate (log intensity, higher = more binding, comparable within an allelic series)	9.34 upbm affinity estimate (log intensity, higher = more binding, comparable within an allelic series)
CGGGGGAC	7.24 upbm affinity estimate (log intensity, higher = more binding, comparable within an allelic series)	7.14 upbm affinity estimate (log intensity, higher = more binding, comparable within an allelic series)	6.94 upbm affinity estimate (log intensity, higher = more binding, comparable within an allelic series)
GAGAATCC	6.95 upbm affinity estimate (log intensity, higher = more binding, comparable within an allelic series)	7.22 upbm affinity estimate (log intensity, higher = more binding, comparable within an allelic series)	7.13 upbm affinity estimate (log intensity, higher = more binding, comparable within an allelic series)
AGATGAGC	8.9 upbm affinity estimate (log intensity, higher = more binding, comparable within an allelic series)		8.88 upbm affinity estimate (log intensity, higher = more binding, comparable within an allelic series)
ATATGGAC	9.25 upbm affinity estimate (log intensity, higher = more binding, comparable within an allelic series)	8.78 upbm affinity estimate (log intensity, higher = more binding, comparable within an allelic series)	8.81 upbm affinity estimate (log intensity, higher = more binding, comparable within an allelic series)
AATATTGG	9.86 upbm affinity estimate (log intensity, higher = more binding, comparable within an allelic series)	9.41 upbm affinity estimate (log intensity, higher = more binding, comparable within an allelic series)	9.62 upbm affinity estimate (log intensity, higher = more binding, comparable within an allelic series)
CGACTCCG	6.81 upbm affinity estimate (log intensity, higher = more binding, comparable within an allelic series)	7.11 upbm affinity estimate (log intensity, higher = more binding, comparable within an allelic series)	7.09 upbm affinity estimate (log intensity, higher = more binding, comparable within an allelic series)
CGTAATGA	12.7 upbm affinity estimate (log intensity, higher = more binding, comparable within an allelic series)	12.2 upbm affinity estimate (log intensity, higher = more binding, comparable within an allelic series)	12.2 upbm affinity estimate (log intensity, higher = more binding, comparable within an allelic series)
CGCGGCAC	6.77 upbm affinity estimate (log intensity, higher = more binding, comparable within an allelic series)	7.02 upbm affinity estimate (log intensity, higher = more binding, comparable within an allelic series)	7.21 upbm affinity estimate (log intensity, higher = more binding, comparable within an allelic series)
CCTGCAGA	7.26 upbm affinity estimate (log intensity, higher = more binding, comparable within an allelic series)	7.33 upbm affinity estimate (log intensity, higher = more binding, comparable within an allelic series)	7.23 upbm affinity estimate (log intensity, higher = more binding, comparable within an allelic series)
CGTTGGGC	7.21 upbm affinity estimate (log intensity, higher = more binding, comparable within an allelic series)	7.31 upbm affinity estimate (log intensity, higher = more binding, comparable within an allelic series)	7.23 upbm affinity estimate (log intensity, higher = more binding, comparable within an allelic series)
CAGCCGTA	7.32 upbm affinity estimate (log intensity, higher = more binding, comparable within an allelic series)	7.28 upbm affinity estimate (log intensity, higher = more binding, comparable within an allelic series)	7.24 upbm affinity estimate (log intensity, higher = more binding, comparable within an allelic series)
TATAAAGA	9.93 upbm affinity estimate (log intensity, higher = more binding, comparable within an allelic series)	9.32 upbm affinity estimate (log intensity, higher = more binding, comparable within an allelic series)	9.28 upbm affinity estimate (log intensity, higher = more binding, comparable within an allelic series)
GGTCTCCA	7.04 upbm affinity estimate (log intensity, higher = more binding, comparable within an allelic series)	7.37 upbm affinity estimate (log intensity, higher = more binding, comparable within an allelic series)	7.2 upbm affinity estimate (log intensity, higher = more binding, comparable within an allelic series)
ATTATTCC	10.3 upbm affinity estimate (log intensity, higher = more binding, comparable within an allelic series)	10.1 upbm affinity estimate (log intensity, higher = more binding, comparable within an allelic series)	10.1 upbm affinity estimate (log intensity, higher = more binding, comparable within an allelic series)
AATATGCT	9.71 upbm affinity estimate (log intensity, higher = more binding, comparable within an allelic series)	9.56 upbm affinity estimate (log intensity, higher = more binding, comparable within an allelic series)	9.53 upbm affinity estimate (log intensity, higher = more binding, comparable within an allelic series)
CTTCATCA	9.74 upbm affinity estimate (log intensity, higher = more binding, comparable within an allelic series)	9.33 upbm affinity estimate (log intensity, higher = more binding, comparable within an allelic series)	9.51 upbm affinity estimate (log intensity, higher = more binding, comparable within an allelic series)
AAGGTCAT	9.64 upbm affinity estimate (log intensity, higher = more binding, comparable within an allelic series)	9.26 upbm affinity estimate (log intensity, higher = more binding, comparable within an allelic series)	9.4 upbm affinity estimate (log intensity, higher = more binding, comparable within an allelic series)
